Compound activity: PubChem BioAssay, several laboratories
697 NFkB inh = inhibitors of PMA/ionomycin-induced NF-kB reporter, 697 cells, primary screen, B-cell NF-kB inhibitor project, cell-based, luminescence, uHTS | 697 B-cell NF-kB luciferase reporter, 16 h | inhibition, % at 4 µM | actives 0.33% (n = 330,000) | AID 435022, 2010; in the data active = inhibition above about 35%
Gli-Sufu block = Gli-Sufu pathway antagonists, primary screen, luciferase luminescence, Sufu-KO-LIGHT cells, uHTS. actives 0.74% (n = 340,000). inhibition, % at 5 µM. Sufu-KO-LIGHT fibroblasts, Gli luciferase reporter luminescence;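 active = inhibition above about 55%, limit read from the data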
Jurkat NFkB inh = inhibitors of induced NF-kB luciferase reporter, primary screen, TCR NF-kB activation inhibitor project, cell-based, luminescence, uHTS. Jurkat, PMA/ionomycin-induced NF-kB luciferase reporter. inhibition, % at 4 µM. actives 0.53% (n = 330,000); in the data active = inhibition above about 50%
Beta apoptosis = inhibitors of cytokine-induced beta cell apoptosis, primary screen, luminescence; actives 0.8% (n = 300,000); protection from apoptosis, % (no concentration beside the values); INS-1E cytokine-induced death, ATP luminescence, 48 h; percent of positive-control rescue, neutral wells zero; AID 435005, 2010;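 active = Every replicate reaches about 75%, or at least half do and their mean reaches it too, limit read from the data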;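 also: higher means more ATP so stronger rescue from cytokine killing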
Jurkat NFkB conf = PMA/ionomycin-induced NF-kB reporter inhibitors, Jurkat retest, confirmation, T-cell NF-kB inhibitor project, cell-based, luminescence, single concentration | actives 27% (n = 2,700) | inhibition, % at 4 µM | shares compounds with Jurkat NFkB inh | Jurkat NF-kB luciferase, 16 h;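 active = inhibition reaching about 45% at 4 µM in either replicate, limit read from the data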
Each line names hits and unclear results; the compound was inactive in the other large screens (follow-up assays come after a bar, where shown). Most compounds without a hit are left out; they make up all but 1.8% or so of the library.

COc1ccc(-c2cc(=Nc3ccccc3)c3cc(C)ccc3o2)cc1	none | Jurkat NFkB conf inactive
CC(=O)OC(C)(C)/C=C/C(=O)C(C)(O)C1[C@H](O)C[C@@]2(C)C3CC=C4C(CC[C@@H](O)C4(C)C)[C@]3(CO)C(=O)C[C@]12C (stereo not given in full)	Gli-Sufu block 80, Jurkat NFkB inh 81 (no result: Beta apoptosis) | Jurkat NFkB conf inactive
COc1cc(C)c(CN2CC=C(c3ccc(F)cc3)CC2)cc1C	none
CCn1c(NN=O)nc2ccccc21	Gli-Sufu block 70, Beta apoptosis 99
CC(C)[C@H]1C(=O)O[C@H](C(C)C)C(=O)N(C)[C@@H](C(C)C)C(=O)O[C@H](C(C)C)C(=O)N(C)[C@@H](C(C)C)C(=O)O[C@H](C(C)C)C(=O)N1C	Gli-Sufu block 84, Beta apoptosis 109
COc1cc2c(cc1C=O)OCO2	none
C/C1=C\[C@@H](C)C/C=C/[C@H]2[C@@H]3O[C@]3(C)[C@@H](C)[C@H]3[C@H](Cc4c[nH]c5ccccc45)NC(=O)[C@]32C(=O)/C=C/C(=O)[C@@H]1O	none (no result: Beta apoptosis)
CCCCCCC[n+]1ccc(-c2cc[n+](CCCCCCC)cc2)cc1	Beta apoptosis 102
O=C(c1cc2ccccc2oc1=O)N1CCC2(CC1)OCCO2	none
COC(/C(C)=C/C=C/C(C)=C/c1coc(C)n1)C(C)C1CC(O)C2(C)OC2C=CC(C)C2CC(CC(=O)O2)CC2OC2C(=O)O1 (stereo not given)	none (no result: 697 NFkB inh, Jurkat NFkB inh, Beta apoptosis)
CC[C@@]1(O)C(=O)OCc2c1cc1n(c2=O)Cc2cc3ccccc3nc2-1	Beta apoptosis 103 (no result: 697 NFkB inh, Gli-Sufu block, Jurkat NFkB inh)
CC(=O)O[C@@]12CO[C@@H]1C[C@H](O)[C@@]1(C)C(=O)[C@H](O)C3=C(C)[C@@H](O)C[C@@](O)([C@@H](OC(=O)c4ccccc4)C12)C3(C)C (stereo not given in full)	none
Cc1nc2nc(SCC(=O)N3CCC4(CC3)OCCO4)nn2c(C)c1Cc1ccccc1	none
CC(=O)OC(C)(C)/C=C/C(=O)C(C)(O)C1C(O)CC2(C)C3CC=C4C(CC(O)C(=O)C4(C)C)C3(C)C(=O)CC12C (stereo not given)	Gli-Sufu block 87 (no result: 697 NFkB inh, Jurkat NFkB inh, Beta apoptosis)
CCCCCn1c(=O)c(C(=O)Nc2nc3ccccc3[nH]2)c(O)c2ccccc21	Beta apoptosis 80
O=C1CN=C(c2ccccc2)c2oc3ccc(Br)cc3c2N1	none
CN(Cc1c[nH]c2ccccc12)C1CCCCC1	Beta apoptosis 102
CCN1CCN(S(=O)(=O)c2cnc(Cl)c(Br)c2)CC1	none (no result: Beta apoptosis)
Cc1cc(C)c2c(ccc3cccc[n+]32)c1	Jurkat NFkB inh 57, Beta apoptosis 82 | Jurkat NFkB conf inactive
O=C(O)C1CN2CCC1CC2 (stereo not given)	none
CCOc1cc2c(cc1OCC)-n1cccc1C(c1cccc(F)c1)NC2 (stereo not given)	none
CC(=O)OC(C)(C)/C=C/C(=O)[C@](C)(O)[C@H]1[C@H](O)C[C@@]2(C)[C@@H]3CC=C4[C@H](C[C@H](O)C(=O)C4(C)C)[C@]3(C)C(=O)C[C@]12C	Gli-Sufu block 88 (no result: 697 NFkB inh, Jurkat NFkB inh, Beta apoptosis)
COc1cc2nc(CN3CC=C(c4ccccc4)CC3)[nH]c(=O)c2cc1OC	Jurkat NFkB inh 59 | Jurkat NFkB conf 52
CCN1/C(=C\C=C\C2=[N+](CC)c3ccccc3C2(C)C)C(C)(C)c2ccccc21	Gli-Sufu block 94, Jurkat NFkB inh 100, Beta apoptosis 119 | Jurkat NFkB conf 80
COc1ccc(-n2nc(C(=O)NCC(=O)N3CCC4(CC3)OCCO4)c3ccccc3c2=O)cc1	none
O=c1[nH]c(=S)n(CCC2=CCCCC2)c(O)c1C=NC1CCN(Cc2ccccc2)CC1	none
CCCCC(CC)COC(=O)c1ccccc1C(=O)OCC(CC)CCCC (stereo not given)	none
C[CH2][Hg][S]c1ccccc1C(=O)O	Gli-Sufu block 76, Beta apoptosis 114
Cc1ccccc1NC(=S)NC(NC(=O)CF)C(Cl)(Cl)Cl (stereo not given)	none
Cc1sc2ccccc2c1CC1=NCCN1	Gli-Sufu block 61
COC(=O)C(Cc1ccc(N(CCCl)CCCl)cc1)N=Cc1ccccc1O (stereo not given)	Gli-Sufu block 64, Jurkat NFkB inh 51, Beta apoptosis 106 | Jurkat NFkB conf inactive
COc1cc2c(cc1OC)-c1c3c(cc4c1[C@@H](C2)N(C)CC4)OCO3	Jurkat NFkB inh 60 | Jurkat NFkB conf inactive
c1ccc2c(CNC3CCCCC3)c[nH]c2c1	Beta apoptosis 115
COC(=O)C1=C(c2ccc(OCc3ccccc3)cc2)C[C@@H]2CC[C@H]1N2C(=O)NC1CCN(Cc2ccccc2)CC1	Beta apoptosis 78
Cc1[nH]nc2ccc(-c3cncc(OC[C@@H](N)Cc4c[nH]c5ccccc45)c3)cc12	Gli-Sufu block 93 (no result: 697 NFkB inh, Jurkat NFkB inh, Beta apoptosis)
Cc1cc(O)c2c(C)c(CC(=O)N3C[C@H]4C[C@@H](C3)c3cccc(=O)n3C4)c(=O)oc2c1	none (no result: Beta apoptosis)
Cc1c(C)c2ccc(OCC(=O)N3CCN(Cc4ccccc4)CC3)cc2oc1=O	none
COc1cccc(OC)c1C1=NCC(=O)Nc2c1oc1ccc(Br)cc21	Gli-Sufu block 57, Jurkat NFkB inh 56 | Jurkat NFkB conf 61
CCCCCn1c(=O)c(C(=O)Nc2ncccc2C)c(O)c2ccccc21	Beta apoptosis 88
C[N+](C)(C)CC#CCOC(=O)Nc1cccc(Cl)c1	none
Nc1ccc(CC2=NCCN2)cc1	none (no result: 697 NFkB inh, Jurkat NFkB inh, Beta apoptosis)
CCn1c(P(C)(=O)O)nc2ccccc21	none
Clc1ccc(C[n+]2c(-c3ccccc3)cc(-c3ccccc3)cc2-c2ccccc2)cc1	Gli-Sufu block 70, Beta apoptosis 122
COc1ccc(N2C(=O)C(=O)N(c3ccc(OC)cc3)P2(=O)N(CCCl)CCCl)cc1	none (no result: 697 NFkB inh, Jurkat NFkB inh, Beta apoptosis)
CCCCn1c(=O)c(C(=O)Nc2ccccc2C)c(O)c2ccccc21	none
C/C=C(\C)C(=O)N[C@@H](c1ccccc1)[C@@H](O)C(=O)O[C@H]1C[C@@]2(O)[C@@H](OC(=O)c3ccccc3)C3[C@](C)(C(=O)[C@H](O)C(=C1C)C2(C)C)[C@@H](O)C[C@H]1OC[C@@]31OC(C)=O (stereo not given in full)	Jurkat NFkB inh 70 (no result: Beta apoptosis) | Jurkat NFkB conf 64
COc1ccc(N=C2SCCCN2C)cc1	none
CC(=NNC(=S)N1CC2CCC(CC2)C1)c1nccs1	Gli-Sufu block 91 (no result: 697 NFkB inh, Jurkat NFkB inh, Beta apoptosis)
CCc1ccc(N2C(=O)NC(=O)/C(=C/c3cccn3CCOc3ccc(C(C)CC)cc3)C2=O)cc1 (stereo not given)	none
Cc1cc(O)c2c(c1)C(=O)C13C(=C2O)C(=O)[C@H]2[C@@H](O)[C@@H]1[C@H]1[C@H](O)[C@@H]3C(=O)C3=C(O)c4c(O)cc(C)cc4C(=O)C312 (stereo not given in full)	Beta apoptosis 106
Cc1cccn2c(=O)c3cc(C(=O)N4CCC5(CC4)OCCO5)n(C)c3nc12	Jurkat NFkB inh 53 | Jurkat NFkB conf inactive
CC[C@H]1CN(C)CCc2c([nH]c3ccccc23)C(=O)C[C@@H]1/C(=C\OC)C(=O)OC	none
